Laboratory results as given in PubChem BioAssay AID652042 (Broad Institute, 2013).
The whole screen tested about 1,100 compounds, of which about 350 (32%) were called active. No rule for the calls is given here. The list is a sample of the results. Potency and affinity values are given separately.

experiment: viability loss in CEM21 cells – cell-based, CellTiter-Glo luminescence, cherry-picked, cytotoxicity control for viral fusion inhibitor project, dose response (AID 652042); conditions: CellTiter-Glo ATP luminescence, 24 h; series mostly up to 35 µM; activity change, negative = cytotoxicity: at the top concentration

Row | Structure (SMILES) | activity change, negative = cytotoxicity
1 | O=C(Nc1ccc(Cl)cc1)C1CCCN(C2=NS(=O)(=O)c3ccccc32)C1 (configuration not stated) | 5.19% [at 16 µM] (inactive)
2 | CCS(=O)(=O)Nc1ccc2c(c1)C(=O)N(C)C[C@H](OC)[C@@H](C)CN(C(=O)C1CCC1)[C@H](C)CO2 | 2.63% (inactive)
3 | CCc1ccc(-c2cn3nc(C)c(C)nc3n2)cc1 | -19.4% (inactive)
4 | COC(=O)[C@@]1(C)[C@H]2C(=O)N(Cc3ccccc3)C(=O)[C@H]2[C@H]2CN=C(SCC3CC3)N21 | -4.08% (inactive)
5 | C[C@@H]1CN([C@@H](C)CO)S(=O)(=O)c2ccc(-c3cccc(F)c3)cc2O[C@@H]1CN(C)S(=O)(=O)c1ccc(F)cc1 | -23.9% (inactive)
6 | COc1ccc(S(=O)(=O)Nc2ccc3c(c2)CC(=O)N([C@@H](C)CO)C[C@H](C)[C@H](CN(C)S(=O)(=O)c2ccc(F)cc2)O3)cc1 | -3.18% (inactive)
7 | COc1ccc(NC(=O)Nc2ccc3c(c2)C(=O)N([C@H](C)CO)C[C@H](C)[C@H](CN(C)S(=O)(=O)c2ccc(OC)cc2)O3)cc1 | -8.2% (inactive)
8 | COc1ccc(C(=O)C(C)N(C(=O)c2ccc(Cl)cc2Cl)N2C(=O)C3C4C=CC(C4)C3C2=O)cc1 (configuration not stated) | -14% (inactive)
9 | COc1ccc(Cn2nnnc2C(c2cc3cc(C)cc(C)c3[nH]c2=O)N2CCOCC2)cc1 (configuration not stated) | 1.27% (inactive)
10 | O=C(N(c1ccccn1)c1ccccn1)C12CC3CC(CC(Cl)(C3)C1)C2 | -0.057% (inactive)
11 | COC(=O)[C@@]1(Cc2ccc(F)cc2)[C@H]2c3cc(C(=O)N(C)C)n(CCO)c3C[C@H]2CN1C(=O)c1ccccc1 | 4.85% (inactive)
12 | Cc1cc(Cl)ccc1OCCCC(=O)Nc1cc(S(=O)(=O)N2CCOCC2)ccc1N1CCOCC1 | -2.78% (inactive)
13 | O=C(COC(=O)c1cc(S(=O)(=O)N2CCOCC2)ccc1O)NCc1ccc2c(c1)OCO2 | 7.4% (inactive)
14 | O=C(CCCOc1ccc(Cl)cc1Cl)Nc1cc(S(=O)(=O)N2CCOCC2)ccc1N1CCOCC1 | -10.9% (inactive)
15 | COC(=O)C1CCN(C(=O)COC(=O)c2cc(S(=O)(=O)N3CCOCC3)ccc2C)CC1 | 2.66% (inactive)
16 | CC(C)(C)C1CCc2onc(C(=O)NCc3ccc(F)cc3)c2C1 (configuration not stated) | -14.6% (inactive)
17 | Cn1c(=O)[nH]c2cc3ccccc3cc21 | -6.26% (inactive)
18 | N#Cc1ccc(CN2CCN(C(=O)CNC(=O)Cc3cccc4ccccc34)CC2)cc1 | -15.3% (inactive)
19 | CCCCNC(=O)C[C@H]1C[C@@]2(C(=O)OC)C(=C[C@H](C(C)(C)C)O[C@@H]2C)N(Cc2ccc3c(c2)OCO3)C1=O | -9.67% (inactive)
20 | C=C(C)CN(CC)c1nc(N)c2c(N)nc3c(c2c1C#N)CC(=O)N3C12CC3CC(CC(C3)C1)C2 | -28.7% (inactive)
21 | CN(C[C@H](Cc1ccccc1)N(C[C@H](Cc1ccccc1)N(CC1(c2ccccc2)CC1)N=O)N=O)N=O | -8.9% (inactive)
22 | COc1ccc2ncn(-c3ccccc3)c2c1 | -2.1% (inactive)
23 | COC(=O)[C@@]1(C)[C@H]2C(=O)N(Cc3ccccc3)C(=O)[C@H]2[C@H]2CN=C(SCc3ccccc3)N21 | -3.46% (inactive)
24 | CCOc1ccc2c(c1)-c1c(ssc1=S)C(C)(C)N2C(=O)c1ccco1 | -29.3% (inactive)
25 | CCn1c(COc2ccc(Cl)cc2)nnc1SCc1nc2ccccc2[nH]1 | -21.6% (inactive)
26 | COCCN(C(=O)COC(=O)C12CC3CC(CC(Cl)(C3)C1)C2)c1c(N)n(Cc2ccccc2)c(=O)[nH]c1=O | 5.3% [at 16 µM] (inactive)

Row | Structure (SMILES) | activity change, negative = cytotoxicity
27 | COCCCN(C(=S)NC(=O)C12CC3CC(CC(C3)C1)C2)c1c(N)n(Cc2ccccc2)c(=O)[nH]c1=O | 6.22% (inactive)
28 | CCOc1ccccc1C(=O)NCC(=O)NNC(=O)CN(C)S(=O)(=O)c1ccc(Cl)cc1 | -8.4% (inactive)
29 | Cc1cc(C)nc(/N=C(\N)Nc2ccc(CC(=O)OC(C)C)cc2)n1 | -16.5% (inactive)
30 | CCCC[C@H](CN(N=O)[C@@H](Cc1ccccc1)CN(C)N=O)N(CCc1ccccc1)N=O | -7.7% (inactive)
31 | CN(C(=O)c1cccc(NC(=O)Cc2cccc(NC(=O)C3CCCN(C(=O)C4CCC4)C3)c2)c1)C1CCC1 (configuration not stated) | -1.65% (inactive)
32 | O=C1c2cccnc2C(Nc2ccc(S(=O)(=O)N3CCCCCC3)cc2)N1Cc1ccccc1 (configuration not stated) | -1.75% (inactive)
33 | C[C@H]1CN([C@@H](C)CO)C(=O)c2ccccc2-c2ccccc2CO[C@@H]1CN(C)C(=O)CCC(F)(F)F | 1% (inactive)
34 | C[C@H]1CN([C@@H](C)CO)C(=O)c2ccccc2-c2ccccc2CO[C@H]1CN(C)S(=O)(=O)c1cccc(C#N)c1 | -13.5% (inactive)
35 | CC(OC(=O)c1ccc(NC(=O)CC#N)cc1)C(=O)NCCC1=CCCCC1 (configuration not stated) | -9.3% (inactive)
36 | Cc1ccc(S(=O)(=O)NCC(=O)OCC(=O)NCc2ccc3c(c2)OCO3)cc1 | 9.32% [at 16 µM] (inactive)
37 | Cc1nc2ccccc2c2oc(C(=O)NCc3ccc4c(c3)OCO4)cc12 | -2% (inactive)
38 | C[C@@]12C(=O)N(c3cccc(Cl)c3)C(=O)N1[C@H](c1ccc(Cl)cc1)[C@@H]1C(=O)N(C3CCCCC3)C(=O)[C@@H]12 | -18.4% (inactive)
39 | CCCCCCCn1c(NC(=O)CC)nc2ccccc21 | -26% (inactive)
40 | COc1ccc(C(O)c2nc3ccccc3n2C)cc1OC (configuration not stated) | -1.11% (inactive)
41 | Cc1ccc2cc(C#N)c(NCCNC(=O)C3CCC3)nc2c1C | -0.969% (inactive)
42 | CC1=NN(C(=O)c2ccccc2)C(O)(c2ccc(Br)cc2)C1 (configuration not stated) | -5.67% (inactive)
43 | Cc1ccc(S(=O)(=O)N(C)C[C@@H]2Oc3ccc(NC(=O)Cc4cn(C)c5ccccc45)cc3CC(=O)N([C@H](C)CO)C[C@@H]2C)cc1 | -7.68% (inactive)
44 | CC(C)CNC(=O)c1ccccc1NC(=O)c1ccccc1N(C)S(=O)(=O)c1ccccc1 | -4.43% (inactive)
45 | CNC[C@H]1Oc2c(NC(=O)Nc3cccc4ccccc34)cccc2C(=O)N([C@H](C)CO)C[C@H]1C | -11.5% (inactive)
46 | CC(=O)c1c(C)[nH]c(C(=O)OCC(=O)Nc2ccc(Cl)c(S(=O)(=O)N(C)C)c2)c1C | -12% (inactive)
47 | Cc1nc2ccc(NC(=O)c3cc(S(=O)(=O)N(C)c4ccccc4)ccc3Cl)cc2s1 | -9.18% (inactive)
48 | CC[C@@]1(C(=O)OC)N[C@H](CN(C)C(=O)Nc2ccc(OC)cc2)[C@@H]2C(=O)N(Cc3ccccc3)C(=O)[C@@H]21 | 1.04% (inactive)
49 | COc1ccc(CCCC(=O)NCCc2ccccc2)c(C)c1 | 3.67% (inactive)
50 | COc1ccc(CCNC(=O)COC(=O)c2cccn2C)cc1 | 3.42% (inactive)
51 | CCOC(=O)c1c(C)[nH]c(C)c1C(=O)COC(=O)[C@@H](NC(=O)c1ccccc1OCC)C(C)C | -7.56% (inactive)
52 | COc1ccccc1N(C)S(=O)(=O)c1ccc(Cl)c(C(=O)NCC2(N(C)C)CCCCC2)c1 | -3.25% (inactive)
